This note sets out measurements from ChEMBL document CHEMBL3988442, “University of Dundee, Small-Polar-MMV Screening Library” (2021).

For some assays here: Results with a measured potency or affinity are listed apart.

Design in all cases: scale not given: direction of the effect not stated beside the values
Assay [1] deals with Protein translocase subunit SecA (Escherichia coli (strain K12)) (UniProt P10408). The assay can be described thus: Assay to Identify E. coli SecA ATPase Inhibitors. It counts as functional. To be noted: 30 µM.
Sequence of Protein translocase subunit SecA (Escherichia coli (strain K12)) (P10408 whole entry): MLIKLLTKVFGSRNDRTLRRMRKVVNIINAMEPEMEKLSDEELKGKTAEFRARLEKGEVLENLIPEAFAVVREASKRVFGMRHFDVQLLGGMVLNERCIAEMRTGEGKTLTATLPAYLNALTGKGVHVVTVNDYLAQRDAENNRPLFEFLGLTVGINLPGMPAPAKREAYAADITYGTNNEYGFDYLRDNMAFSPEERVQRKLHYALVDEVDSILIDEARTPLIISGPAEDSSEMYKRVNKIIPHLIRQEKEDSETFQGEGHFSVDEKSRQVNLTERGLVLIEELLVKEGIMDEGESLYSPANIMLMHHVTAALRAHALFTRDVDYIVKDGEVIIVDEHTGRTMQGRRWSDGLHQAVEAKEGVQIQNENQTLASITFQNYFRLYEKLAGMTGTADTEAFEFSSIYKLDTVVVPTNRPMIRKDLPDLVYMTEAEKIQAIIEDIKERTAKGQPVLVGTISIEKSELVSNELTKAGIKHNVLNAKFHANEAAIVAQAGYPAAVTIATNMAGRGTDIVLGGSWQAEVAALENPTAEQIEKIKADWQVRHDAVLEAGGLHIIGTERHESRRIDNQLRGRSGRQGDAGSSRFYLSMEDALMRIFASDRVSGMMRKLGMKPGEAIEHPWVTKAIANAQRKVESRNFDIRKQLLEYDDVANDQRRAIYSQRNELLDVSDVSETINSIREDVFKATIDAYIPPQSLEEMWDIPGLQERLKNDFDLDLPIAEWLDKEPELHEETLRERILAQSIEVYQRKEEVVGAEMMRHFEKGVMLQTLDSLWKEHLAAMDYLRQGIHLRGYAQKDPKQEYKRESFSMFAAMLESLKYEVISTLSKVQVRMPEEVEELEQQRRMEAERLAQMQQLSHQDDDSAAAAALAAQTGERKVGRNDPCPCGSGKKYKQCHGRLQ
For assay [2], the target named is T1, Ubiquitin-activating enzyme e1, putative (Leishmania donovani (strain BPK282A1)) (UniProt E9BSI1).
T1 sequence (whole entry): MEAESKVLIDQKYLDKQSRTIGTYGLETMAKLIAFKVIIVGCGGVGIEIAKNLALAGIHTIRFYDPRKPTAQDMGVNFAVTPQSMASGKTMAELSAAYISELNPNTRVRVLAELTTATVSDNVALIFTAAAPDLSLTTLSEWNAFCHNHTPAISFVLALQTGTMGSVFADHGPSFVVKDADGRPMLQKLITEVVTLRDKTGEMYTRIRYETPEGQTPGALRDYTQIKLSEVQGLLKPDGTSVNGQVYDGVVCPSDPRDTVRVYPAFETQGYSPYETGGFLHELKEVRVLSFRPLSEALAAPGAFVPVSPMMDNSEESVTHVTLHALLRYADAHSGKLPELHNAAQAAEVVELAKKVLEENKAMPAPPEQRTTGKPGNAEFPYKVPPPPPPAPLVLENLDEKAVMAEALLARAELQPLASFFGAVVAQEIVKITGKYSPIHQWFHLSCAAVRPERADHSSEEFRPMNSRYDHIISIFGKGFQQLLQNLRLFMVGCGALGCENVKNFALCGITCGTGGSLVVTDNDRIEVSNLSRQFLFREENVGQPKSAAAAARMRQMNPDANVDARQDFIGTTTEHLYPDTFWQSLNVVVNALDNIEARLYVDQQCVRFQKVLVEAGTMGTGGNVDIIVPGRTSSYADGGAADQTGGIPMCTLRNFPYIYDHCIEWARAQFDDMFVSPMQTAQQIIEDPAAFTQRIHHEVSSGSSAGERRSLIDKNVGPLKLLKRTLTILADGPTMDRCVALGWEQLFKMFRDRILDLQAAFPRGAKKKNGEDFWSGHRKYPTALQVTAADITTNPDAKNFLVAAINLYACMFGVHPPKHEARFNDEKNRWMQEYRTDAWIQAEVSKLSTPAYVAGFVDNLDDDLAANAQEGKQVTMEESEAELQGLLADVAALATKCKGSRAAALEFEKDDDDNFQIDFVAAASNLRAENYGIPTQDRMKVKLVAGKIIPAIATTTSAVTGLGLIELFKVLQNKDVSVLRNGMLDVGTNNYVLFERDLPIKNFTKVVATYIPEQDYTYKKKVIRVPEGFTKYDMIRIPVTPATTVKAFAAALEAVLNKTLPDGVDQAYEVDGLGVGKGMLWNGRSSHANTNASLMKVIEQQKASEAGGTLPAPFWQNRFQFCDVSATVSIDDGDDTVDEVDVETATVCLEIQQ
Description: Leishmania donovani Ubiquitin Activating Enzyme (LdE1). The format is functional. To be noted: 30 µM.

The target in assay [3] is Sialic acid-binding Ig-like lectin 9 (Homo sapiens) (UniProt Q9Y336). Description: Hs-Siglec9 ALPHAscreen SOP 20170721. The following applies: 10 µM.
Sequence of Sialic acid-binding Ig-like lectin 9 (Homo sapiens) (Q9Y336 whole entry): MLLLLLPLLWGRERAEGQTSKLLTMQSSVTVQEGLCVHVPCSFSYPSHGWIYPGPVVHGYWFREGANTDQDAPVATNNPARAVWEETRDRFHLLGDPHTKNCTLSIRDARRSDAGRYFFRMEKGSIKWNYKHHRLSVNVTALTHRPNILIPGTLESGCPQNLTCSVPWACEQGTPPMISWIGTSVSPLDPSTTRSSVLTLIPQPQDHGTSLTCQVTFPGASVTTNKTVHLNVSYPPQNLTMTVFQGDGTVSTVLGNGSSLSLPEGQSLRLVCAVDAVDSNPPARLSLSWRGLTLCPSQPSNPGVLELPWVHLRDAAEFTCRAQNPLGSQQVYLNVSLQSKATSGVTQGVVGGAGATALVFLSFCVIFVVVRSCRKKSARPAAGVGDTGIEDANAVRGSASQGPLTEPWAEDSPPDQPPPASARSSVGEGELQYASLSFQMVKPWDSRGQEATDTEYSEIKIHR
Assay [4] relates to Trypanosoma cruzi. The assay can be described thus: Trypanosoma cruzi phosphomannomutase and mannose-1-phosphate guanylyltransferase assay. It counts as functional. To be noted: 10 µM.
The target of assay [5] is T2, Arginase-2, mitochondrial (Homo sapiens) (UniProt P78540).
T2 sequence (whole entry): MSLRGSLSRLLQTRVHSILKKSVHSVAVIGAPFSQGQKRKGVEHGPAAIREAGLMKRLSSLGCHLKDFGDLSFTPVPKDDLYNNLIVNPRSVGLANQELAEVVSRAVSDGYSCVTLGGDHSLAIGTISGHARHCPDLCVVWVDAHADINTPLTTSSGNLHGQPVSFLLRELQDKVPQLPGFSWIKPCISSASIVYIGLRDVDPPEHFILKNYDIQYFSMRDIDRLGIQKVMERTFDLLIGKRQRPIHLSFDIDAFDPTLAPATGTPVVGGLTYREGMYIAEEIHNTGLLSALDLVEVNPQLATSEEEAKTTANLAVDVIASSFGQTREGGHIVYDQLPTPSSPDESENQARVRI
Description: in vitro enzyme assay to detect the production of urea directly proportional to the activity of Arginase II. Also: in the data most compounds retested in dose-response had high values. To be noted: 33.3 µM. It counts as functional.

Assay [6] deals with T3, Proteasome subunit beta (Trypanosoma cruzi) (UniProt O96673).
T3 sequence (whole entry): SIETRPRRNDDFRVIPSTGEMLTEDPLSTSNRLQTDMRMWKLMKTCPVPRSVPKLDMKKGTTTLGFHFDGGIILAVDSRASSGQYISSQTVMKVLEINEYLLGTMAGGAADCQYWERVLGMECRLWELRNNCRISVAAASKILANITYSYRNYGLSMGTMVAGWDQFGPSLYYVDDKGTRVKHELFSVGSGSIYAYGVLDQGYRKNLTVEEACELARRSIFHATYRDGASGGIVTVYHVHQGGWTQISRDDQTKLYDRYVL
The assay can be described thus: Trypanosoma cruzi proteasome chymotrypsin-like activity (TcProtChymo) assay. Also: in the data most compounds retested in dose-response had high values. The following applies: 9.37 µM. The format is functional.

Assay [7] is filed under the species Homo sapiens. Description: To identify inhibition of the IFN signalling (Jak-Stat) pathway via expression of an eGFP reporter gene under the control of an IFN-stimulated response element (ISRE) containing MxA promoter. It counts as functional. The following applies: 30 µM. On the technique in general: Reporter assays use an easily measured gene product as a stand-in for the process of interest.

Assay [8] deals with T4, Tyrosyl-tRNA synthetase, putative (Trypanosoma cruzi (strain CL Brener)) (UniProt Q4DSP6).
T4 sequence (whole entry): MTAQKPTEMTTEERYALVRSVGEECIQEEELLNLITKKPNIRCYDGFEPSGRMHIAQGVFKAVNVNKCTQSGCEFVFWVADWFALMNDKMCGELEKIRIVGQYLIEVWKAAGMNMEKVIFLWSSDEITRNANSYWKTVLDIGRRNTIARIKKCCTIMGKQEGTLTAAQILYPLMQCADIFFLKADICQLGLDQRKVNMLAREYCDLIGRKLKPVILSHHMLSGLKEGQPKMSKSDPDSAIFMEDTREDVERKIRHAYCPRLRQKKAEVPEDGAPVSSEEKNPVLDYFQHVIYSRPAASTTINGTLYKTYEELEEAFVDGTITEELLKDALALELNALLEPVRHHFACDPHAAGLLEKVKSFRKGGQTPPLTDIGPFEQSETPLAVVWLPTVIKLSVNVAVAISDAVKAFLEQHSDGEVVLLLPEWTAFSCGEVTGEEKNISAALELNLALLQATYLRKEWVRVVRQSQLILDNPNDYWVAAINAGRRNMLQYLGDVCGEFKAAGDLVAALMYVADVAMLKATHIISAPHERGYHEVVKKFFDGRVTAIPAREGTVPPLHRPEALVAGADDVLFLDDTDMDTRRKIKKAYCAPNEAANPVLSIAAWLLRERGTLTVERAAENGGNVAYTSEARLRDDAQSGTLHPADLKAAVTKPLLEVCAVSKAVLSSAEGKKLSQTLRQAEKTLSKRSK
The assay can be described thus: Trypanosoma cruzi tyrosyl tRNA synthetase (TcYRS) _High Tyrosine SOP. Also: in the data most compounds retested in dose-response had high values. The format is functional. To be noted: 30 µM.

Assay [9] concerns the target T4, Tyrosyl-tRNA synthetase, putative (Trypanosoma cruzi (strain CL Brener)). Description: Trypanosoma cruzi tyrosyl tRNA synthetase (TcYRS) SOP. The format is functional. To be noted: 30 µM.
In assay [10] the target is Chromo domain-containing protein 1 (Saccharomyces cerevisiae (strain ATCC 204508 / S288c) (Baker's yeast)) (UniProt P32657). Description: ScCHD-1 Enzyme Inhibition Assay. Also: in the data most compounds retested in dose-response had high values. It counts as functional. To be noted: 30 µM.
Sequence of Chromo domain-containing protein 1 (Saccharomyces cerevisiae (strain ATCC 204508 / S288c) (Baker's yeast)) (P32657 whole entry, the tested form may be a part): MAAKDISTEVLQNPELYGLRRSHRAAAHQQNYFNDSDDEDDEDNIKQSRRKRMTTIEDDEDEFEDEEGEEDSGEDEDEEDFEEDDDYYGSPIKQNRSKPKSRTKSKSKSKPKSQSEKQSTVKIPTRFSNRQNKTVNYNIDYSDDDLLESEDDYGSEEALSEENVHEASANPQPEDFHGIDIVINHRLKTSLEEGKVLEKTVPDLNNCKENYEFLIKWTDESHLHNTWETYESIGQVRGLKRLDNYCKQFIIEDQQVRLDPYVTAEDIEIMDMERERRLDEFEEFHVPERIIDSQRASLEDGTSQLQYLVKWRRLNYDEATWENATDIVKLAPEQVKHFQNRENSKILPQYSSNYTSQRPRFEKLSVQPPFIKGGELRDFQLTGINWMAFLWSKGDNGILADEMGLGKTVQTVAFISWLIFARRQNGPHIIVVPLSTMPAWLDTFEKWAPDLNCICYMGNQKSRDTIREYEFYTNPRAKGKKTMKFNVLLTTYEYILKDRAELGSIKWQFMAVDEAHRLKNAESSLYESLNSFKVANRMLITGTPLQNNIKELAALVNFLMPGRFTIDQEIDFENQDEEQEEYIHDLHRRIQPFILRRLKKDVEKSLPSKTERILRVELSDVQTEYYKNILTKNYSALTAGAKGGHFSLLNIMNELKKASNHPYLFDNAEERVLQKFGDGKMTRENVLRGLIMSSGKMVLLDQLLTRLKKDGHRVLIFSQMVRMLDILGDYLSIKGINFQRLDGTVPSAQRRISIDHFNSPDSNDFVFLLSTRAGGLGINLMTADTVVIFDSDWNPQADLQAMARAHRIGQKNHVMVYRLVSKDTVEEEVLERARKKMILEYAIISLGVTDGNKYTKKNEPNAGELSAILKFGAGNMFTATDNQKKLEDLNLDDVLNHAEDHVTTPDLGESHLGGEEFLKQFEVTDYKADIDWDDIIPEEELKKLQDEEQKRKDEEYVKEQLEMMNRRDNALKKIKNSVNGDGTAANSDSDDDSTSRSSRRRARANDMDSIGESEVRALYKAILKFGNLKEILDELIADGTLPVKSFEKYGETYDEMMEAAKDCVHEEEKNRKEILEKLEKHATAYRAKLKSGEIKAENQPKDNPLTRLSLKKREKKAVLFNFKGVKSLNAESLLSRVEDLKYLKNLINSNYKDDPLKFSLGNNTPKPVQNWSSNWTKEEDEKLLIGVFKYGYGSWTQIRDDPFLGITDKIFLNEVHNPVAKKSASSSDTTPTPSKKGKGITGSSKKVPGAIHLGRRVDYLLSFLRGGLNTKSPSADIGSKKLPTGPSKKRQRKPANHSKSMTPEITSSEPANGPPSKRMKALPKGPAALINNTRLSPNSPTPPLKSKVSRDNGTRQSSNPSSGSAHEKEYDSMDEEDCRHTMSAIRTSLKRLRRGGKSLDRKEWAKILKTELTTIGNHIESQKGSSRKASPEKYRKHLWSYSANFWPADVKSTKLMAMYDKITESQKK

With `CCCc1cc(CNC(=O)C2CCOc3ccccc3C2)on1` (stereo not given), the Percent Effect in assay [1] was -1.27%; in assay [2], 10.8%; in assay [3], 3.17%; in [4] it was 2.62%; in assay [5] it was 15.7%; in [6] it was 10.8%. Also, the Percent Effect in assay [7] was 29.7%; in assay [8], 5.85%; in [9], 14.6%; in [10], -2.75%.

With `O=C(Cn1cc(-c2ccccc2)ncc1=O)Nc1ccncc1`, the Percent Effect in [1] was -7.06%; in assay [2], 5.41%; in [3], 4.3%; in [4] it was -0.097%; in assay [5] it was 3.85%; in assay [6], 20%. Moreover, the Percent Effect in assay [7] was -4.45%; in [8], 6.92%; in assay [9] it was 17.1%; in [10] it was 90.8%.

With `COCCN1C[C@H]2[C@@H](C1)N(C(=O)c1cccs1)CC[C@H]2OC`, the Percent Effect was -5.76% in [1]; -108% in assay [2]; 1.61% in assay [3]; 7.11% in assay [4]; -6.07% in assay [5]; 4.5% in assay [6]. Also, the Percent Effect in assay [7] is -13.9%; in [8], 1.58%; in assay [9] it was 7.69%; in assay [10] it was 1.4%.

In the case of `Cc1ccccc1CC(=O)N(C)C1CCCC1`, the Percent Effect in [1] is -3.46%; in [2], 13.3%; in [3] it was -5.48%; in assay [4], -4.62%; in assay [5] it was 3.1%; in assay [6], 16.2%. In addition, the Percent Effect was 17% in assay [7], 3.68% in [8], 7.69% in assay [9] and -11.3% in [10].

Take `COc1cccc(-n2nnc(C(=O)N3CCN(C)CC3C)c2C)c1` (stereo not given): the Percent Effect in assay [1] was 1.69%; in assay [2] it was 25.6%; in [3], -23.9%; in assay [4] it was 6.1%; in assay [5] it was -2.46%; in [6], 13.4%. For the same molecule, the Percent Effect in assay [7] was 27.9%; in [8] it was 3.35%; in assay [9], 22.9%; in assay [10] it was 12.3%.

As for `COc1cc(C)nc(N2CCN(C(=O)COCC(F)(F)F)CC2)n1`, the Percent Effect was -3.6% in assay [1]; 7.69% in assay [2]; -1.63% in assay [3]; -1.22% in [4]; 1.64% in assay [5]; 3.16% in [6]. For the same molecule, the Percent Effect in [7] is 22.4%; in [8], 4.31%; in assay [9], 8.43%; in assay [10], -3.52%.

Take `O=C(NCCc1cccnc1)N1CCCC1c1ccsc1` (stereo not given): the Percent Effect is -6.89% in assay [1]; 17.9% in assay [2]; -11.1% in [3]; 5.73% in [4]; 3.69% in assay [5]; 6.74% in assay [6]. The Percent Effect was 13.9% in assay [7], 5.26% in assay [8], 22.9% in [9] and -9.16% in assay [10].

Regarding `CC[C@@H]1N(Cc2ccsc2)CCC[C@]12CCC(=O)N2CCOC`, the Percent Effect in [1] was -4.26%; in assay [2] it was 19.5%; in assay [3], -1.28%; in assay [4], -3.19%; in assay [5], 4.11%; in assay [6], 10.9%. Further, the Percent Effect is -2.54% in assay [7], 7.73% in assay [8], 7.5% in assay [9] and -3.65% in [10].

Take `Cn1ccnc1CN1CCOCC(Cc2ccccn2)C1` (stereo not given): the Percent Effect in [1] was -3.37%; in assay [2], 6.67%; in assay [3], 0.649%; in assay [4], -4.14%; in [5], 5.75%; in assay [6], 11.3%. Besides, the Percent Effect in assay [7] was 8.81%; in [8], 1.06%; in assay [9] it was 10%; in assay [10], -19.9%.

For `Cc1cccc(-c2noc(CN3CCCC3Cn3cccn3)n2)c1` (stereo not given), the Percent Effect in [1] was -4.47%; in assay [2], -13.3%; in [3] it was 4.15%; in assay [4], 2.81%; in assay [5], -0.887%; in [6], 9.07%. Further, the Percent Effect in assay [7] was 35.3%; in assay [8] it was 1.58%; in assay [9], 2.56%; in [10], -6.03%.

Consider `COc1cccc(-n2nnc(C(=O)N3CCNC(=O)C3)c2C)c1`, for which the Percent Effect is -4.4% in assay [1]; 15.4% in assay [2]; -22.9% in [3]; 9.11% in assay [4]; 0.41% in [5]; 8.96% in [6]. For the same molecule, the Percent Effect in [7] came out at 16%; in [8] it was 5.26%; in assay [9], 25.3%; in [10], 22.3%.
